Screening results from PubChem BioAssay.
Many of the other results were omitted from the sample, so hits are more common in it than they were.
CHX counter = counter-screen for Shiga toxin inhibitors: cycloheximide protein synthesis inhibition; hit rate 12% among 300,000; max response, %; cell reporter, cycloheximide protein synthesis inhibition counterscreen; AID 2314; in the data active means max response mostly above about 13%, no sharp cut-off; inactive means mostly below about 14%; further: read at 38.3 µM for the half of the compounds with a filed dose; 0% is about no effect
VACV mCherry inh = inhibitors of vaccinia virus infection (mCherry reporter signal). Vaccinia virus mCherry reporter infection, fluorescence. Potency, µM (doses to about 36.5 µM), inactives show at the top dose activity change, negative = inhibition, usual class: inhibitors. hit rate 0.63% among 310,000. AID 720579; calls by dose curve; tested in A549 cells; further: potency means the concentration at half of the fitted maximal effect; on the % scale 0 is the no-effect control and ±100 the full control effect; nearly all actives have a fitted effect of over 35% in size
Lassa entry inh = inhibitors of Lassa virus binding or cell entry; Potency, µM (doses to about 37.9 µM), inactives show at the highest dose activity change, negative = inhibition, actives largely listed as inhibitors; AID 540256; Lassa virus pseudotype entry inhibition, cell reporter; hit rate 1.2% among 300,000; calls by dose curve; tested in HEK293 cells; further: potency means the concentration at half of the fitted maximal effect; on the % scale 0 is the no-effect control and ±100 the full control effect; nearly all actives have a fitted effect of over 50% in size
MARV entry inh = blocks Marburg virus binding to or entry into cells; Potency, µM (top dose mostly 37.8 µM), inactives show top-dose activity change, negative = inhibition, most hits filed as inhibitors; hit rate 1.8% among 300,000; AID 540276; Marburg virus pseudotyped entry inhibition, cell reporter; calls by dose curve; tested in HEK293 cells; further: potency means the concentration at half of the fitted maximal effect; on the % scale 0 is the no-effect control and ±100 the full control effect
Shiga inhibitor = blocks Shiga toxin action in Vero cells. Vero cells, Shiga toxin protein synthesis inhibition reporter. inhibition, % at 38.7 µM. hit rate 9.2% among 290,000. AID 2315; in the data active means inhibition mostly above about 28%, no sharp cut-off; inactive means mostly below about 43%; further: 0% is about no effect
VACV Venus inh = vaccinia inhibition (Venus reporter); Vaccinia virus Venus reporter expression, fluorescence; Potency, µM (series often up to 36.5 µM), inactives show top-dose activity change, negative = inhibition, hits mostly inhibitors; hit rate 0.46% among 330,000; calls by dose curve; tested in A549 cells; further: potency means the concentration at half of the fitted maximal effect; on the % scale 0 is the no-effect control and ±100 the full control effect; nearly all actives have a fitted effect of over 30% in size
The depositor's hits bear a star; i = inactive; ? = inconclusive; · = no result given; ! = not active in a repeat; [ ] = dose if it differs, or a comment.

SMILES	CHX counter	VACV mCherry inh	Lassa entry inh	MARV entry inh	Shiga inhibitor	VACV Venus inh
COC(=O)CCCCCc1ccc(C(C)=O)s1	12*	i	2%	2%[46.1 µM]	11	-18%
Cc1cc(=S)nc(-c2ccccn2)[nH]1	-1	-16%	-22%	?	17	-15%
O=C(Nc1nc(=O)[nH]s1)c1ccccc1	7	i	1%	-10%[46.1 µM]	2	-7%
COc1ccccc1N/N=C1\COC(C)(C)CC1=O	34*	?	8%	28%[46.1 µM]	137*	-11%
O=S(=O)(c1cccc(F)c1)N1CCC(Oc2ccc(-n3cnnn3)cc2)CC1	·	-17%	1%[46.1 µM]	-14%[46.1 µM]	·	-23%
COCCN1CCN(C(=O)c2cnn(-c3nccc(-c4ccccc4F)n3)c2-c2ccco2)CC1	·	-2%	·	·	·	7%
CCOc1ccc(/C=N/OCC(=O)NC(c2ccccc2)c2ccccc2)cc1	5	?	?	?	21	?
COc1ccc(/C=C2\CCCC(C(=O)C(F)(F)F)=C2O)cc1OC	20*	·	·	·	76	·
Cc1ccc(OCCC(=O)N(Cc2ccccc2)c2c(N)n(Cc3ccccc3)c(=O)[nH]c2=O)cc1	·	-7%	?	?	·	-21%
CSc1nc2ccc(NS(=O)(=O)c3cccc(Cl)c3Cl)cc2s1	17*	-12%	8%	8%	18	-12%
O=S(=O)(c1cccs1)N1CCC(CO)(Cc2ccc(Cl)cc2)CC1	1	?	?	7.9µM*	-1	-14%
O=c1cc(-c2ccc([N+](=O)[O-])cc2)nc2cc(-c3ccc(F)cc3)[nH]n12	-1	-11%	-9%	-5%	-5	-2%
Cc1cc(=O)[nH]c2n[nH]c(-c3ccccc3)c12	15*	-10%	?	15%	37	9%
CC(C(=O)NC1C=CS(=O)(=O)C1)N1C(=O)/C(=C\c2ccccc2)SC1=S (centres undefined)	23*	·	·	·	24*	·
CC(=O)NCc1ccc(C(=O)CCl)s1	5	-20%	?	4.5µM*	22	-1%
CCOC(=O)N1CCN(c2nc(-c3ccc(OC)cc3)no2)CC1	26*	·	-6%	9%	62*	·
CC1CN(CCS(=O)(=O)c2cc(Cl)ccc2Cl)CC(C)O1 (centres undefined)	1	11µM*	-24%	2%	-5	?
C=Cc1ccc(Cn2c(C(=O)O)c(CNCc3ccccc3)c3ccc(C)cc32)cc1	9	?	?	·	-4	13µM*
COc1ccccc1-c1cc(C(=O)Nc2cc(OC)c(OC)c(OC)c2)no1	·	-27%	?	?	·	-26%
COc1ccc(OC)c(C2=NNC(=NCc3ccc4c(c3)OCO4)SC2)c1	-2	-22%	?	-21%[46.1 µM]	-7	-6%
CC(C)(C)n1c(O)c2ccc(C(=O)N=NC(=O)c3ccccc3)cc2c1O	27*	0%	-7%	-11%	33	-12%
Cc1ccnc(Nc2nc(-c3ccc(F)cc3)cs2)c1	50*	?	?	?	100*	-22%
Cn1c(Cl)c(/C=N/OC(=O)c2ccc(Cl)cc2)c2ccccc21	-1	·	?	?	-11	-5%
Nc1ccc(C(=O)N/N=C/c2cn(Cc3ccccc3)c3ccccc23)cc1	17*	-15%	-11%	?	16	-17%
Nc1cc(=O)nc(SCC(=O)Nc2ccc(F)cc2)n1-c1ccccc1Cl	·	-8%	0%[46.1 µM]	?	·	0%
SMILES	CHX counter	VACV mCherry inh	Lassa entry inh	MARV entry inh	Shiga inhibitor	VACV Venus inh
Cc1ccc(Cl)c(N/C=C/C(=O)c2ccccc2)c1	68*	·	·	·	66*	·
COc1ccc([C@]23Cc4c(ccc5ccccc45)C(O2)C2=C(CC4(CCCCC4)OC2=O)O3)cc1	-1	·	·	·	i	·
O=C(COC(=O)c1ccc(-c2ccc([N+](=O)[O-])cc2)o1)NC(=O)NC1CCCCC1	1	i	11%	6%	2	-6%
NC(=O)c1ccsc1NC(=O)c1ccc(S(=O)(=O)N2CCCC2)cc1	33*	i	·	·	139*	-23%
Cc1nn2c(NCCCN(C)C)c3c(nc2c1-c1ccccc1)CCC3	-3	-15%	-15%	-23%	-22	-14%
COc1ccccc1-c1ccc(C(=O)NCCN2CCOCC2)c(N2CCN(c3ccccc3F)CC2)n1	·	-20%	·	·	·	-6%
O=C(O)c1ccc(NC(=S)NC(=O)c2cccnc2)cc1	4	i	25%[46.1 µM]	26%[46.1 µM]	29	-10%
O=C(NC1CCN(C(=O)c2cccc([N+](=O)[O-])c2)CC1)c1ccccc1	-2	19%	17%	18%[46.1 µM]	-2	-1%
c1ccc(Cn2nc(-c3ccccc3)nc2-c2ccccc2)cc1	54*	i	?	?	52*	-12%
CN1C(=S)N2CCCN2C1c1ccccc1 (centres undefined)	-3	i	11%	2%	2	-1%
COCCNC(=O)c1nc2ccccc2s1	24	-1%	-2%[46.1 µM]	?	44*	-5%
CSc1nc(N)nc(SCC(=O)C23CC4CC(CC(C4)C2)C3)c1C#N	20	·	-6%	21µM*	32	·
COc1ccc(NC(=O)Nc2nnc(N(CC(C)C)CC(C)C)s2)c(OC)c1	·	-19%	-25%[46.1 µM]	-29%[46.1 µM]	·	-17%
Cc1cc(C)nc(-n2ncc3c2CC(c2ccccc2)CC3=O)n1 (centres undefined)	-2	-4%	?	-4%[46.1 µM]	-6	4%
COc1cc(/C=C/C(=O)OC(C)C(=O)Nc2c(C)n(C)n(-c3ccccc3)c2=O)ccc1OCC#N (centres undefined)	-1	i	?	1%[46.1 µM]	-6	-19%
COc1cccc(/C=N/NC(=O)c2ccc([N+](=O)[O-])cc2Cl)c1O	17*	11µM*	15µM*	?	-18	?
O=C(Cc1ccccc1Nc1c(Cl)cccc1Cl)OCO/N=[N+](\[O-])N1CCCC1	11	·	·	·	19	·
Cc1cccc(NC(=O)c2cccc(NC(=O)c3ccccc3)c2)n1	-3	7%	2%[46.1 µM]	?	8	-11%
CCOc1ccc(N(CC(=O)Nc2ccc(C)cc2)S(C)(=O)=O)cc1	37*	-2%	0%	23%	66*	-11%
Cc1ccc2cc3c(N)c4c(C)ccc(C)c4nc3nc2c1	2	·	·	·	-3	·
Cc1cccc(Nc2ccc([N+](=O)[O-])cc2C(=O)O)c1	28*	i	8%	?	-7	-1%
